KB-3-1 cytotox – qHTS assay for MDR1-selective chemotherapeutics: Primary screen using the parental adenocarcinoma cell KB-3-1 | hit rate 1.4% among 400,000 | KB-3-1 viability, CellTiter-Glo ATP luminescence, 72 h | Potency, µM (series often up to 46.1 µM), actives largely listed as cytotoxic; further: on the % scale 0 is the no-effect control and ±100 the full control effect; nearly all actives have a fitted effect of over 60% in size
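Cytotoxicity in the drug-sensitive parental line KB-3-1 was scored as loss of CellTiter-Glo luminescence following 72 h incubation with compound. Values come from curve fitting of normalized concentration-response data.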
HT1080 IDH1KD tx – qHTS for induction of synthetic lethality in tumor cells producing 2HG: qHTS for the HT-1080-IDH1KD cell line; hit rate 2% among 360,000; HT-1080 IDH1 knockdown viability, ATP luminescence, 48 h; Potency, µM (series often up to 46.1 µM), for the others: at the highest dose activity, negative = toxicity, hits mostly cytotoxic;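 further: 0% = DMSO wells and -100% = cell-free medium wells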
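Luminescent ATP read-out (CellTiter-Glo, 10 min at room temperature) after 48 h compound exposure at 37 °C gave viability of IDH1-knockdown HT-1080 cells. Activity was normalised to DMSO and cell-free wells, then fitted as concentration-response curves.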
TGFb SMAD3 inh – qHTS for Inhibitors of TGF-b. hit rate 1.2% among 410,000. HepG2 CAGA-GFP TGF-b/SMAD3 reporter, GFP fluorescence, 18 h; TGF-beta stimulated, 500 pg/mL final. Potency, µM (series often up to 46.1 µM), without a hit: top-dose activity, negative = inhibition, hits mostly inhibitors; further: on the % scale 0 is the no-effect control and ±100 the full control effect; nearly all actives have a fitted effect of over 65% in size
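TGF-beta reporter screen: HEPG2 CAGA-GFP, 1% FBS, 500 pg/mL TGF-beta final, 18 h; per-cell GFP summed per well; curves fitted and categorized by class.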
HepG2 tox – qHTS for Inhibitors of TGF-b: Cytotox Counterscreen; HepG2 CAGA-GFP viability, ATP luminescence, 18 h; Potency, µM (titrated, usually from 46.1 µM), for inactives: top-dose activity change, negative = cytotoxicity, usual class: cytotoxic; hit rate 0.76% among 410,000; AID 588856, 2011
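HepG2 CAGA-GFP cells (1000/well, DMEM with 1% FBS) received compound, then TGF-beta at 500 pg/mL final, and were incubated 18 hours at 37 degrees C. Viability was read by CellTiter-Glo luminescence. Media-only wells were set as complete cell-killing and DMSO as no toxicity.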
HT1080-NT tox – qHTS for induction of synthetic lethality in tumor cells producing 2HG: qHTS for the HT-1080-NT fibrosarcoma cell line; hit rate 1.6% among 360,000; AID 686970, 2013; HT-1080-NT fibrosarcoma viability, CellTiter-Glo ATP luminescence, 48 h; Potency, µM (highest dose often 46.1 µM), without a hit: at the top dose activity, negative = less viability, actives largely listed as cytotoxic;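 further: NT is the 2HG producing partner of a matched IDH1 knockdown line; 0% = DMSO-treated cells and -100% = media-only wells without cells; nearly all actives have a fitted effect of over 55% in size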
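Toxicity toward the 2HG-producing NT line was scored as %Activity, normalised to DMSO and no-cell wells, from CellTiter-Glo luminescence after 48 hours' treatment.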
KB-V1 cytotox – qHTS assay for MDR1-selective chemotherapeutics: Primary screen using the drug-selected MDR subline cells KB-V1; KB-V1 MDR cells viability, CellTiter-Glo, 72 h; Potency, µM (doses to about 46.1 µM), hits mostly cytotoxic; hit rate 3.4% among 400,000; AID 1347076, 2019; further: on the % scale 0 is the no-effect control and ±100 the full control effect; nearly all actives have a fitted effect of over 60% in size
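Potencies derive from concentration-effect curves fitted to normalized luminescence (CellTiter-Glo) of KB-V1 cells treated for 72 h at 37 degrees C in phenol-red-free DMEM containing 10% FBS.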
An asterisk follows results filed as active; i = inactive; ? = inconclusive; / = no result given. An excerpt weighted towards active compounds, which were near 6.6% of everything screened. The call rests on the fitted dose curve; in most records, active means well fitted curve in the direction sought with a large enough effect; inconclusive means small, poorly fitted or top-dose-only effect, or another doubt; inactive means no such curve, though single readings can be large; an effect the other way counts as inactive or inconclusive. Potency means the concentration at half of the fitted maximal effect.

SMILES	KB-3-1 cytotox	HT1080 IDH1KD tx	TGFb SMAD3 inh	HepG2 tox	HT1080-NT tox	KB-V1 cytotox
CCOC(=O)N1CCN(C(=O)Cn2ncc3c4ccccc4n(Cc4ccc(F)cc4)c3c2=O)CC1	?	/	?	-16.8%	/	i
CCOc1ccc(NS(=O)(=O)c2ccc(Cl)c(N=Nc3c(O)[nH]c(=S)[nH]c3=O)c2)cc1Br	i	3.7%	?	-47.5%	1.1%	?
O=[N+]([O-])c1ccc(O)c([N+](=O)[O-])c1	i	-24.1%	25.9%	10.0%	-19.2%	?
CCOC(=O)C1(c2ccccc2)CCN(CC(=O)Nc2ccc(C)cc2)CC1	i	0.9%	11.7%	-21.7%	6.7%	?
CCCCn1c(=O)c(C(=O)Nc2ccccc2S(N)(=O)=O)c(O)c2ccccc21	i	?	?	-52.6%	?	16.4µM*
Cc1ccc(/C=C2/C(=O)NC(=O)N(CC3CCCO3)C2=O)s1 (stereo unspecified)	i	8.1%	5.0%	0.4%	3.0%	i
O=C(Cn1c(=O)oc2cc(S(=O)(=O)N3CCCCC3)ccc21)NCc1ccc(Cl)cc1	?	/	?	-48.0%	/	?
CCOC(=O)c1oc2ccc(S(=O)(=O)n3nc(-c4ccc(Cl)cc4)cc3N)cc2c1C	?	7.5%	?	-13.7%	4.8%	i
CCCCCN=C(N)N/N=C/c1c[nH]c2ccc(OC)cc12	?	5.8µM*	?	15.8µM*	2.91µM*	i
C/C(=N\Nc1ccccc1)c1c(O)[nH]c(=O)[nH]c1=O	?	4.11µM*	-0.7%	-33.9%	?	i
CCOC(=O)n1c(=O)oc2ccc(Cl)cc21	i	?	0.8%	-27.7%	-4.9%	i
Cc1ccc(-c2cc(-c3ccccc3)cc(-c3ccccc3)[n+]2-c2ccc(C(=O)O)cc2)cc1	i	9.5%	17.9%	-3.0%	13.6%	i
O=C(c1cccs1)c1cn(Cc2ccccc2Cl)c2ccccc12	i	-17.9%	-19.6%	-4.4%	-14.6%	7.31µM*
Cn1c(=O)n(C)c2cc(CNCCc3ccc(F)cc3)ccc21	i	/	?	-23.7%	/	i
COC(=O)C1=C(c2ccccc2OCc2ccccc2)C[C@@H]2CC[C@H]1N2C(=O)NCc1ccc(F)cc1	20.6µM*	?	?	0.7%	-21.6%	18.4µM*
COc1ccccc1CNC(=O)Cn1c(=O)oc2cc(S(=O)(=O)N3CCC(C)CC3)ccc21	18.4µM*	/	?	-32.9%	/	i
COc1ccc(CCn2c(O)c(C=Nc3ccc(F)cc3)c(=O)[nH]c2=O)cc1OC	i	-3.4%	-24.1%	-0.8%	3.0%	i
O=C1CC(=O)N(c2ccccc2)C(=O)N1c1ccccc1	0.291µM*	0.7%	2.9%	-15.4%	3.9%	i
O=C(/C=C/c1ccc2c(c1)OCO2)c1c(O)n(CCC2=CCCCC2)c(=O)[nH]c1=O	?	3.2%	-12.1%	5.0%	6.5%	7.31µM*
CCN(Cc1ccccc1)C(=O)Cn1c(=O)oc2ccccc21	i	11.5%	18.2%	0.0%	17.9%	i
CC(C)(C)NC(=O)Cn1c(=O)oc2ccc(Cl)cc21	i	9.5%	-26.4%	-28.3%	-6.2%	i
CC(=O)C1=C(O)C2(C)c3c(O)c(C)c(O)c(C(C)=O)c3OC2CC1=O (stereo unspecified)	i	-29.7%	?	-50.6%	?	16.4µM*
CCOC(=O)c1ccc(NC(=O)c2cccn(Cc3ccccc3F)c2=O)cc1	i	/	-0.2%	-36.6%	/	5.8µM*
CC(=O)OC(C)(C)/C=C/C(=O)[C@](C)(O)C1[C@H](O)C[C@@]2(C)C3CC=C4C(C[C@H](O)C(=O)C4(C)C)[C@]3(C)C(=O)C[C@]12C (stereo partly specified)	0.0366µM*	0.0326µM*	?	-19.3%	?	0.92µM*
CC(C)(C)c1ccc(C(=O)Nc2ccc(NC(=O)c3ccco3)cc2)cc1	i	10µM*	?	-39.5%	10µM*	i
SMILES	KB-3-1 cytotox	HT1080 IDH1KD tx	TGFb SMAD3 inh	HepG2 tox	HT1080-NT tox	KB-V1 cytotox
CCOC(=O)c1cccc(NC(=O)NCc2ccc3c(c2)CCN3C(=O)c2ccccc2)c1	?	/	?	-13.3%	/	i
CN1CCN(c2ccc3c(c2)S(=O)(=O)c2ccccc2C3=O)CC1	i	1.3%	?	-22.6%	-29.0%	i
Cc1ccccc1[N+](=O)[O-]	?	/	1.6%	-9.7%	/	i
C/C(=N\Nc1ccccc1)c1c(O)n(-c2ccccc2)c(=O)[nH]c1=O	i	4.61µM*	-22.8%	-3.8%	?	i
COCCCNC(=O)c1c(N)n(Cc2ccco2)c2nc3ccccc3nc12	i	-1.7%	?	-29.0%	-5.5%	i
CCN(CC)c1ccc(N=Cc2c(O)n(CCc3ccc(OC)c(OC)c3)c(=O)[nH]c2=O)cc1	?	-7.0%	-8.8%	16.7%	1.2%	16.4µM*
CCNC(=O)[C@H]1O[C@@H](n2cnc3c(N)ncnc32)[C@H](O)[C@@H]1O	i	5.8%	-14.9%	13.6%	7.1%	i
COc1ccc(Cn2c(N)c(C(=O)NCc3ccco3)c3nc4ccccc4nc32)cc1OC	?	?	15.8µM*	-51.4%	?	20.6µM*
O=C1CC(=O)N(c2ccccc2)C(=O)N1	i	5.6%	?	-18.1%	-1.6%	?
C=CCn1c(O)c(C(CC)=NCc2cc(OC)cc(OC)c2)c(=O)[nH]c1=O	?	23.1µM*	-14.6%	-58.3%	23.1µM*	?
O=C1NC(=O)N(Cc2ccccc2)C(=O)/C1=C\C=C\c1ccco1	i	3.66µM*	10µM*	-14.7%	?	?
CN1CCN(c2cccc3c2C(=O)c2ccccc2C3=O)CC1	?	-18.0%	2.3%	-21.7%	-21.3%	18.4µM*
CCOC(=O)[C@]12Cc3cc(C)ccc3[C@H]1N(C1CCCCC1)C(=O)c1ccccc12	1.64µM*	3.66µM*	/	/	3.66µM*	2.59µM*
CCc1ccc(-c2nc(CN3CCCC(C(=O)NCc4ccc(C)cc4)C3)c(C)o2)cc1 (stereo unspecified)	i	/	?	-13.9%	/	i
CCN(CC)c1ccc(CNCCc2ccccc2F)cc1	?	18.4µM*	-10.5%	-20.7%	16.4µM*	20.6µM*

Assay outcomes deposited in PubChem by National Center for Advancing Translational Sciences (NCATS).
